These results are taken from PubChem BioAssay AID1259343 (VanderVen Lab, College of Veterinary Medicine, Cornell …, 2017).

About 2,900 (47%) of roughly 6,200 compounds were called active. The set was probably picked from earlier hits. The list shows a part of the results. Values without a mark were called inactive. Rule as the data show it: active = inhibition above about 50%; inactive = the rest.

A short description of the test: Mycobacterium tuberculosis growth inhibition, primary screen (AID 1259343). The note with it: inhibition: at 10 µM, hits give high values; outcome: 10 uM.
In the case of `CC(C)c1ccc2c(c1)CCC1C(C)(C(N)=O)CCCC21C` (stereo unspecified), the inhibition was 64.3% (active). With `CCCc1nc(N2CCNCC2)c2c(C)nn(-c3ccc(F)cc3)c2n1` the figure was 42%. With `C1=CC(c2ccc(C=NNc3nc4ccccc4s3)s2)CC1` (stereo unspecified) the figure was 99.1% (active). With `CCCCn1c(O)c(C=Nc2ccc(CC)cc2)c(C)c(C#N)c1=O` the figure was 24.8%; with `CCc1cccc(NC(=O)Cn2nc3ccc(SC(C)C)nn3c2=O)c1`, 77.8% (active); with `CCOc1ccc(C2=NCC(CSc3n[nH]c(N)n3)S2)cc1` (stereo unspecified), 19.9%. `O=C(Nc1ccc(Oc2ccccc2F)cc1)C1CCN(C2Cc3ccccc3C2)CC1`: the inhibition is 91.6% (active). With `Cc1cc(NC(=O)c2cccc3ccccc23)n(-c2nc(C)c(C)c(=O)[nH]2)n1` the figure was -30.4%; with `O=C(Cc1ccsc1)N1CCN(Cc2cccc(-c3noc(-c4ccccc4)n3)c2)CC1`, 25.5%. Turning to `CN(Cc1nnc(-c2ccc(F)cc2)o1)C1C2CCOC2C1(C)C` (stereo unspecified), the inhibition is 21.1%.

On to `OCc1sc(N2CCOCC2)nc1-c1ccccc1`, for which the inhibition was 89.7% (active). To `CC1CCc2ccc(F)cc2N1S(=O)(=O)c1ccc(Cl)s1` (stereo unspecified) belongs 30.3%; to `C=C1N(C)c2cc([N+](=O)[O-])c(N)cc2C1(C)C`, 64.8% (active); to `COc1ccccc1OCc1coc(-c2ccc(C)cc2C)n1`, 40.9%. With `COc1ccc(C2CCCN2C2=NCc3cnn(C(C)(C)C)c3N2)cc1` (stereo unspecified) the figure was 10%; with `O=C(NC1CCCC1)c1cc(-c2cccs2)on1`, 93.6% (active); with `CC(NC(=O)c1ccc(Br)o1)c1ccc(Cl)s1` (stereo unspecified), -46.6%. Regarding `O=[N+]([O-])c1cc(S(=O)(=O)Nc2ccc(Br)cc2)ccc1Cl`, the inhibition was 66.2% (active). To `Cc1sc(C(=O)N2CCOC(C(N)=O)C2)cc1-c1ccc(F)cc1` (stereo unspecified) belongs 5.13%; to `CCCSc1nsc(SCCC)c1C#N`, 97.4% (active); to `CN(C)c1ccc(NC(=O)C2C[C@H]2c2ccccc2)cc1C(=O)NC1CCCCC1` (stereo partly specified), 20%. `Cc1cc(C)n(CC(O)COc2ccc(C(C)(C)C)cc2)n1` (stereo unspecified): the inhibition was 44.2%. As for `Brc1ccc2c(c1)CN(Cc1ccc3c(c1)OCO3)CO2`, the inhibition was 1.53%. As for `COc1ccc(-c2cc(C(=O)O)n3nc(-c4ccc(Cl)cc4)cc3n2)cc1`, the inhibition is 41.5%. For the compound `COc1ccc(S(=O)(=O)N2CC3(C)CC2CC(C)(C)C3)cc1` (stereo unspecified), the inhibition is 24.4%. As for `CC(C)(C)C(=O)/C=c1/[nH]c(=O)/c(=C/c2ccc(F)c(Br)c2)s1`, the inhibition was 101% (active). For `CCN(c1ccc(C(=O)Nc2ccncc2)cc1)C(C)C`, the inhibition is 8.43%. On to `CN(Cc1cccc(Cl)c1)C(=O)NCc1cc(F)cc(F)c1`, for which the inhibition is 72.5% (active).

For the compound `Cn1c(COc2cccc3ccccc23)nc2ccccc21`, the inhibition was -3.53%. With `CCOc1ccc(NC(=O)Cc2ccc(C)s2)cc1` the figure was 59.7% (active). With `C=CCOc1ccc(C2c3c(oc4ccc(C)cc4c3=O)C(=O)N2c2nccs2)cc1` (stereo unspecified) the figure was -15.9%. With `Cc1oc(-c2ccc(Cl)cc2)nc1CN(C)Cc1ccc2nonc2c1` the figure was 31.7%; with `O=C(CSc1nnc2ccccn12)Nc1c(Cl)c(Cl)cc(Cl)c1Cl`, -1.75%; with `CCc1c(C)nc(-n2nc(C)cc2NC(=O)c2cccs2)[nH]c1=O`, 101% (active).

On to `CCc1c(C)nc(-n2nc(C)cc2NC(=O)c2cccc(OC)c2)[nH]c1=O`, for which the inhibition is 102% (active). To `Cc1ccccc1Cn1nc(-c2ccc3c(c2)OCO3)ccc1=O` belongs 91.3% (active).

In the case of `Cc1ccc(-n2c(SCC(=O)N3CCNC3=O)nc3sc4c(c3c2=O)CCC4)c(C)c1`, the inhibition is 91.2% (active). For `CC1CN=C(Nc2ccc(C(C)C)cc2)S1` (stereo unspecified), the inhibition was 6.24%. To `CCOC(=O)CSc1ncnc2c1nnn2-c1ccc(OC)cc1` belongs 3.35%; to `Ic1cccc(-c2nnc(-c3ccccc3)o2)c1`, 103% (active). With `CNC(=O)c1ccc(CN(C)c2ccc(C(F)(F)F)cn2)cc1` the figure was 56.7% (active); with `Cc1ccc(OCCCn2cnc3ccccc32)cc1`, 36%. In the case of `C=CCN(C)C(=O)c1coc(COc2ccc3ccc(OC)cc3c2)n1`, the inhibition was 65.1% (active).

`Cc1ccc(C)c(C=c2sc(=CC(=O)C(C)(C)C)[nH]c2=O)c1`: the inhibition result was “inactive”.

Turning to `Cc1cc(C)c(S(=O)(=O)Nc2nc(C(F)(F)F)cs2)c(C)c1`, the inhibition is 78.7% (active). With `CN1CCN(Cn2nc(-c3ccc4c(c3)OCO4)oc2=S)CC1` the figure was 86.7% (active); with `COc1cc(C=Cc2ccc3ccccc3n2)cc(Br)c1O`, 73.5% (active).

Regarding `CN(CCC(O)c1ccccc1)C(=O)c1ccc(Cl)s1` (stereo unspecified), the inhibition was 13.2%.

In the case of `CC(NC(=O)CC1C=CCC1)c1ccc(C(F)(F)F)cc1` (stereo unspecified), the inhibition is 12.8%. With `Cc1ccc(C2=NN3C(C2)c2cc(Cl)ccc2OC3c2ccncc2)cc1` (stereo unspecified) the figure was -54.8%. With `CCOCCC1(C(=O)Nc2ccc(CC)cc2)CCC1` the figure was 75.8% (active). To `O=C(CCl)Nc1cc2c(cc1Br)OCCO2` belongs 94.1% (active). Take `COc1cccc(CC2(CO)CCCN(C(=O)Nc3cccc(C(F)(F)F)c3)C2)c1` (stereo unspecified): the inhibition is 11%. In the case of `Nc1nn(C(=O)CC2CCCO2)cc1-c1cccc(Cl)c1` (stereo unspecified), the inhibition was 83.6% (active). For `O=C(Cc1cccs1)N1CCC(c2nc(-c3ccc(C(F)(F)F)cc3)no2)CC1`, the inhibition was 67.2% (active). With `COc1ccc(N2C(=O)C3N=NN(Cc4cc(C)ccc4C)C3C2=O)cc1Cl` (stereo unspecified) the figure was -29.4%; with `O=C(COn1nnc2ccc(C(F)(F)F)cc21)NC12CC3CC(CC(C3)C1)C2`, 21.7%; with `Cc1cc(=O)[nH]c(-n2nc(C)cc2NC(=O)/C=C/c2ccc3c(c2)OCO3)n1`, 101% (active). Take `O=S(=O)(c1ccc(Cl)cc1)c1nc(Nc2ccc(F)cc2F)sc1Cl`: the inhibition is 82.6% (active). Regarding `Cc1noc(-c2ccc(N3CC[C@@H](c4ccc5c(c4)OCO5)[C@H](O)C3)nc2)n1`, the inhibition was 12.9%. `Cc1[nH]c2ccccc2c1N=Nc1ccc(SC(F)F)cc1`: the inhibition was 58.3% (active). `Cc1ccc(-c2nc(CN3CCc4ccccc4C3)co2)c(C)c1`: the inhibition is 27.7%.

As for `CCOC(=O)CSc1ncnc2c1nnn2Cc1ccc(Cl)cc1`, the inhibition was -17.6%.

In the case of `CNC(=O)c1ccc(N2CC=C(c3ccc(O)cc3)CC2)nn1`, the inhibition is 91.4% (active).

`CCC(=O)NC(=S)Nc1ccc(C(=O)NC(C)(C)C)cc1`: the inhibition was 37.3%. With `Cc1ccc(C#N)cc1S(=O)(=O)Nc1nnc(C(C)C)s1` the figure was 31.9%; with `C1=CCC(c2nc(Cc3cccnc3)no2)CC1` (stereo unspecified), -4.1%. For the compound `Cc1cc(C)c(S(=O)(=O)NC(C)c2ccccc2)c(C)c1` (stereo unspecified), the inhibition is 9.74%. With `Cc1ccc2c(c1)CCCN2C(=O)/C=C/c1ccco1` the figure was 44.5%; with `Nc1nc(-c2ccc(Oc3ccccc3)cc2)cs1`, 17.5%; with `COCCNC(=O)N(C)CC1CCC(C)CC1` (stereo unspecified), 8.33%. To `O=C(NN1CCOCC1)c1ccc(Oc2ccc(F)cc2)cc1` belongs 89.4% (active); to `O=C(Nc1ccc(Cl)c(Cl)c1)N(Cc1ccc(O)cc1)C1CC1`, 27.8%.

On to `COc1cccc(OCCN2CCN(c3ncnc4sc5c(c34)CCCC5)CC2)c1`, for which the inhibition was 36.6%. With `CN(CCOc1ccc(F)cc1)Cc1nc2cc(Cl)ccc2c(=O)[nH]1` the figure was -0.34%; with `CCOc1ccccc1CSc1nc2ccsc2c(=O)n1C`, 102% (active); with `Nc1ncc(N=Nc2cccc(C(F)(F)F)c2)s1`, 2.91%. With `S=c1[nH]nc(-c2cc(-c3cccs3)nc3ccccc23)o1` the entry was “inactive”; with `CCn1c(SCC(=O)c2cc(C)ccc2C)nnc1-c1ccco1`, 52.6% (active).

Turning to `Oc1ccc2ccccc2c1C=NNC1=NCCC1`, the inhibition was 27.5%. In the case of `Cc1cc(NC(=O)c2ccc(CN3C(=O)CC4(CCCC4)C3=O)cc2)ccc1Cl`, the inhibition is -6.77%.

Regarding `c1ccc(CCc2cn(CC3COc4ccccc4O3)nn2)cc1` (stereo unspecified), the inhibition is 55.8% (active).

In the case of `CN(Cc1ccc(OC(F)F)cc1)S(=O)(=O)c1cccc(C#N)c1`, the inhibition is 28%. `N#Cc1cccc(CSc2n[nH]c(=O)n2C2CC2)c1`: the inhibition was 3.74%. On to `COC(=O)c1ccccc1NC(=O)c1cc(-c2cccs2)n(C2CCS(=O)(=O)C2)n1` (stereo unspecified), for which the inhibition was 42.9%. As for `CN(C)c1ccc(Nc2nc3ccccc3n3nnnc23)cc1`, the inhibition was 11.8%. Regarding `COCC(=O)Nc1ccc(Oc2cccc(C)c2)cc1`, the inhibition was 76.6% (active). With `CCCc1cc(=O)[nH]c(-n2nc(C)cc2NC(=O)c2ccc(OC)cc2)n1` the figure was -40.9%. To `Cc1ccc(F)c(OCc2nc(Cc3ccccc3F)no2)c1F` belongs 81.3% (active). With `CC(=O)Oc1cccc2c1C(=O)c1c(OC(C)=O)cc(C(=O)O)cc1C2=O`, the inhibition was 77.5% (active). For the compound `COc1ccccc1OS(=O)(=O)CCS(=O)(=O)c1ccc(Cl)cc1`, the inhibition was 33.8%. With `CN=c1scc(-c2ccc(OC)cc2)n1N=Cc1cc(Br)c(O)c(OC)c1` the figure was 97.6% (active). With `CN1CC2([N+](=O)[O-])C=C(Oc3ccc(F)cc3)CC([N+](=O)[O-])(C1)C2` (stereo unspecified) the figure was 94.6% (active); with `O=C(Nc1cccc(-c2ccc(F)cc2)c1)C1CCCN(Cc2cccnc2)C1` (stereo unspecified), 47.1%. To `CC(=O)Nc1ccc(OCc2nnsc2Cl)cc1` belongs 85.4% (active); to `CCCCCNC(=O)C1CCN(C(=O)c2oc3ccc(Cl)cc3c2C)CC1`, 29.4%.

For the compound `COc1ccc(NC(=O)N2CCN(CCCOC(c3ccc(Cl)cc3)c3ccc(Cl)cc3)CC2)cc1`, the inhibition is 10.1%. To `O=C(CSc1ncnc2c1nnn2-c1ccc(F)cc1)OCc1ccccc1` belongs 2.43%; to `CN(Cc1c(F)cccc1Cl)c1cncc(-n2cccn2)n1`, 83.7% (active); to `CCOC(=O)CSc1nnc(CNc2ccc(C)c(Cl)c2)n1C`, 94.2% (active).

As to `CN=c1scc(-c2ccc(F)cc2)n1N=Cc1cccc(C(F)(F)F)c1`, the inhibition is -44.1%. `CC(C)(C#N)C(=O)Nc1cc(-c2ccccc2F)no1`: the inhibition is 88.7% (active). To `C=Cc1ccc(C(=O)N2CCCC(Nc3ccc(F)cc3)C2)cc1` (stereo unspecified) belongs 75.9% (active); to `Clc1ccc(Cn2nnc3c(SCc4cccnc4)ncnc32)cc1`, 43.6%; to `N#Cc1c(Cl)cccc1Oc1cccc(C(=O)O)c1`, 6.19%. To `CCOc1ccc(C=C2N=C(C(C)(C)C)OC2=O)cc1OC` belongs 23.4%.

What is called inhibition is the drop in the measured response relative to a control, in per cent.
